# Rev-erbA mod – Rev-erb alpha (human) modulation | Rev-erbα–FITC-DNA binding, fluorescence polarization, 90 min | activity, % at 10 µM | 0.79% of 370,000 active | P20393;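 active means activity above about 14%, limit read from the data; passing the limit was not always enough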;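 further: 0% = DMSO wells with 35 nM protein and 100% = DMSO wells with 750 nM protein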
# Target sequence (P20393 whole entry, looked up): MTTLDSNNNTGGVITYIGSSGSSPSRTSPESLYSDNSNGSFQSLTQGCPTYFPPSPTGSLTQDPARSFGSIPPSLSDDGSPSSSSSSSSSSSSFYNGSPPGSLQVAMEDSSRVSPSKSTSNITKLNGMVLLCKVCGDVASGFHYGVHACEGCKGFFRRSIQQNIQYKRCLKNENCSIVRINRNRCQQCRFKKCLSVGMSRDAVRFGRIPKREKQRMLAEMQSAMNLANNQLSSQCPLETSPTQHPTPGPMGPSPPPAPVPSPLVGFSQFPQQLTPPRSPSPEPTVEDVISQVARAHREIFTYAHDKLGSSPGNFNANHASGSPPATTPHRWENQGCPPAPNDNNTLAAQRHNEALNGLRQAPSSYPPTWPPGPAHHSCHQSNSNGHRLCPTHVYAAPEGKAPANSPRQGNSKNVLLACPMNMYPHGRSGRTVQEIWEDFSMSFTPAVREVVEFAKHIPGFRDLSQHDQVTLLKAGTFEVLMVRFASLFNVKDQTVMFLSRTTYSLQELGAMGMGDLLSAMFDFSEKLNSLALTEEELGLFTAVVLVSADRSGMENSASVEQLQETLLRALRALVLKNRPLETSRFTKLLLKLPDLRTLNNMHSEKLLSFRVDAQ
# PKA-R1A act – activates the PKA-R1A holoenzyme complex | P00514+P68181 | PKA-R1A dissociation, Cy5-IP20 fluorescence polarization; scaled: DMSO 0%, 113 µM cGMP 100% | activation, % at 11.4 µM | 0.083% of 340,000 active | AID 504707;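 active means percent activation above the mean of all tested compounds plus 3 SD, cut at about 19% in these data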;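 further: higher means more PKAc released from R1A so a rise in polarization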
# PG9 binder – binds the HIV-1 gp120 antibody PG9; TR-FRET gp120-PG9 antibody binding; inhibition, % at 6.7 µM; 0.43% of 360,000 active; AID 624416; in the data active means inhibition above about 8.5%
# PKA-R2B act – activators of human PKA-R2B complex; P22694+P31323; PKA-R2B holoenzyme dissociation, Cy5-IP20 fluorescence polarization; R2B truncated from residue 108, S112A mutant; 0% DMSO only, 100% 113 µM cGMP; activation, % at 11.4 µM; 0.079% of 340,000 active; AID 504700;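 active means activation above a cutoff set at the mean over all compounds plus 3 SD, cut at about 18% in these data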;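 further: higher means more holoenzyme dissociation and a rise in polarization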
# R2B FP artifact – FP assay interference, PKA-R2B counter-screen. AID 504796. activation, % at 11.4 µM. shares compounds with PKA-R2B act. FP artifact counterscreen, fluorescence polarization. 6% of 270 active; in the data active means activation above about 20%;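 further: Cy5 labelled IP20 peptide probe with compound but no PKA protein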
# PKA-R2B confirm – confirmation of human PKA-R2B complex activators; AID 504797; 9% of 270 active; shares compounds with PKA-R2B act; fluorescence polarization, activation; activation, % at 11.4 µM; in the data active means activation above about 19%
# Numbers without * were called inactive; · = no result shown. Shown are actives, neighbours in structure and some others; about 1.2% of the full set was active somewhere.
SMILES,Rev-erbA mod,PKA-R1A act,PG9 binder,PKA-R2B act,R2B FP artifact,PKA-R2B confirm
O=S(=O)(O)c1cccc2c(N=Nc3ccc(O)c4ncccc34)cccc12,·,0,·,21*,-2,12
Cc1ccccc1N1CCN(S(=O)(=O)C[C@]23CCC(CC2NC(=O)[C@@H](N)CCS(C)(=O)=O)C3(C)C)CC1 (stereo not given in full),-2,10,-2,19*,2,-2
Oc1ccccc1/C=N/Nc1ncc(Br)cn1,7,-4,-1,26*,3,2
O=C(NCc1ccccc1)c1c(O)c2cccc3c2n(c1=O)CCC3,-5,-4,4,-14,·,·
CC(=O)NS(=O)(=O)c1ccc(NC(=O)c2ccccc2C(=O)O)cc1,3,·,·,·,·,·
CC1CCN(c2nc(-c3ccccc3O)nc3ccccc23)CC1,2,-7,3,-11,·,·
NC(=O)c1cc[n+](CC2=C(C(=O)O)N3C(=O)[C@@H](NC(=O)Cc4cccs4)[C@H]3SC2)cc1,-2,·,·,·,·,·
CCCC(=O)N1CCC[C@]2(CC[C@H](CCC(C)=O)O2)C1,-7,·,·,·,·,·
CCCc1cc(NC(=O)CCl)n(-c2ccccc2)n1,-4,0,-3,20*,0,-3
Cc1cccc(/C=N/NC(=O)c2cc(Br)ccc2OCc2ccccc2)n1,-5,1,0,19*,8,2
COc1ccc(CN2C(NC(=O)OCc3ccccc3)=NC3=CC(C)(C)n4c(=O)n(-c5ccccc5)c(=O)n4C32)c(OC)c1 (stereo not given),1,·,·,·,·,·
CC1=[N+](C)c2ccc3ccccc3c2C1(C)C,-11,14,-2,19*,7,12
COC(=O)[C@]12C[C@H](CC(=O)NCc3ccc(OC)c(OC)c3)C(=O)N(Cc3ccco3)C1=C[C@H](C1CCCC1)O[C@@H]2C,-4,·,·,·,·,·
O=C(CSc1nc2ccccc2n1Cc1ccccc1Cl)N/N=C\c1cccc(Oc2ccccc2)c1,0,·,·,·,·,·
O=C1N2CCc3ccccc3C2CS(=O)(=O)N1Cc1ccc(F)cc1 (stereo not given),-3,·,·,·,·,·
Cc1ccc(OCc2cc(C(=O)NC(C)Cc3cnccn3)no2)cc1C (stereo not given),-4,4,-3,21*,7,5
COC(=O)c1ccc(N2CCN(S(=O)(=O)c3c(C)cc(C)cc3C)CC2)c([N+](=O)[O-])c1,-4,-14,0,18*,-5,-5
CCc1nnc(NC(=O)CSc2nnc(C)n2-c2ccc(C)cc2)s1,0,-1,0,19*,4,1
CC(C)(C)[C@@H]1/C(=C/C2CC2)N2C(=O)C[C@@H](c3ccccc3)N=C2N1Cc1ccc2c(c1)OCO2,0,·,·,·,·,·
O=C(NC1CCCCC1)c1cc(S(=O)(=O)N2CCN(c3ccccc3)CC2)ccc1Cl,2,-7,1,20*,2,-2
CC(C)CSc1ccc(S(=O)(=O)NCC(=O)O)cc1[N+](=O)[O-],0,0,-1,19*,4,0
CN1CCN(C(=O)/C(=C/c2ccc(N(C)C)cc2)NC(=O)c2ccccc2)CC1,-1,-9,-6,20*,6,4
CCCCCCCCCC(=O)OCCN1CCN(CCCN2c3ccccc3Sc3ccc(C(F)(F)F)cc32)CC1,-1,·,·,·,·,·
COC(=O)c1ccc(C2C(C(=O)c3ccc(C)o3)=C(O)C(=O)N2c2cc(C)on2)cc1 (stereo not given),-1,-1,1,-7,·,·
O=C(NCCc1ccc(F)cc1)c1ccc(Sc2ccccc2Cl)c([N+](=O)[O-])c1,-5,·,·,·,·,·
Cc1[nH]nc(SCC(=O)Nc2cccc(O)c2)c1[N+](=O)[O-],-5,-9,-1,19*,2,5
COc1cccc(NC(=O)n2ccc3ccc(-c4ccc5cc[nH]c5c4)cc32)c1,-5,·,·,·,·,·
CC(C)(C)c1ccc(-c2nnc(SCC(=O)Nc3ccc4c(c3)OCCO4)n2-c2ccc(Cl)cc2)cc1,-9,·,·,·,·,·

# Screens (PubChem BioAssay)
